Test results reported in PubChem BioAssay AID720519 (National Center for Advancing Translational Sciences (NCATS), 2013).
Results filed as inconclusive are left out. Entries that show only a call come without a potency. Activity calls are given as the source filed them. The call rests on the fitted dose curve; in most records, active means well fitted activation curve with a large enough effect; inconclusive means small, poorly fitted or top-dose-only effect; inactive means flat fitted curve, though single readings scatter.

Experiment: qHTS for Inhibitors of Cell Surface uPA Generation: Confirmatory Assay for Cherry-picked Compounds
Conditions: cell surface uPA activity generation, qHTS confirmation; series mostly up to 115 µM
In short: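 RAW 264.7 cells at 4000/well, incubated overnight, then treated with compounds. After 24 h at 37 C, viability was read by ATPlite luminescence. An increase in signal indicates blocked uPA-dependent LF entry.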
Potency means the concentration at half of the fitted maximal effect.

For `Cc1ccccc1C(=O)Nc1ccccc1N1CCCCC1`, the Potency was “inactive”.

In the case of `O=C(O)c1cc(N=Nc2c(O)[nH]c3ccc([N+](=O)[O-])cc23)ccc1Cl`, the Potency is reported as “inactive”.

With `CCc1ccc(NCc2nc(-c3ccccc3)no2)cc1` the Potency was “inactive”.

In the case of `COc1ccc([C@H]2CC(=O)C=C(c3ccc(CNC(=O)OC(C)(C)C)cc3)C2)cc1`, the Potency is reported as “inactive”.

With `O=C(/C=C/c1ccc(O)c(O)c1)O[C@@H]1C[C@](O)(C(=O)O)C[C@@H](O)[C@H]1O` the Potency was “inactive”.

In the case of `Cc1ccc2nc(Nc3ccc(Cl)cc3)c3nncn3c2c1`, the Potency is reported as “inactive”.

For `O=C(COC(=O)/C=C/c1cccc(F)c1)Nc1ccccc1`, the Potency was “inactive”.

For `CCCN1CCN(C2CCCCC2NS(=O)(=O)c2ccc(Cl)cc2)CC1` (stereo not drawn), the Potency was “inactive”.

For `CCCOc1ccc(CC2CCC(=O)NC2=O)cc1` (stereo not drawn), the Potency was “inactive”.

In the case of `Cc1ccc2cc(C=O)c(Cl)nc2c1`, the Potency is reported as “inactive”.

For `CCOC(=O)CN1C(=O)N[C@@H](c2ccco2)C(C(=O)OC)=C1C`, the Potency was “inactive”.

For `COc1ccc(-n2nnnc2SCC(=O)Nc2nnc(C)s2)cc1`, the Potency was “inactive”.

With `COC(=O)c1ccc(CN2CCCC(CNC(=O)Cc3ccc(OC)cc3)C2)cc1` (stereo not drawn) the Potency was “inactive”.

With `O=C(CSC1=NS(=O)(=O)c2ccccc2N1)Nc1nccs1` the Potency was “inactive”.

With `COc1ccccc1NNC(=O)C(O)(c1ccccc1OC)c1ccccc1OC` the Potency was “inactive”.

With `COc1ccc([C@@H]2[C@@H]3C(=O)N(C(C)(C)C)C(=O)[C@@H]3[C@]3(C)C(=O)N(c4cccc(Cl)c4)C(=O)N23)cc1` the Potency was “inactive”.

For `CCOC(=O)C1=C(C)NC(C)=C(C(=O)OCC)C1C(=O)OCC(=O)NCCc1ccccc1`, the Potency was 9.27 µM (active).

For `O=C(CN1CCCC1)Nc1cccc(Cl)c1Cl`, the Potency was “inactive”.

In the case of `CCCc1nn2c(=O)cc(CSCC(=O)Nc3ccccc3)nc2s1`, the Potency is reported as “inactive”.

For `Cn1c(C2CCCCC2)nc2cc(N)ccc21`, the Potency was “inactive”.

For `O=C(O)C(Nc1nc(C(F)(F)F)nc2ccccc12)c1ccccc1` (stereo not drawn), the Potency was “inactive”.

With `C[C@H]1CN([C@@H](C)CO)C(=O)c2cc(NS(=O)(=O)c3ccc(Cl)cc3)ccc2O[C@@H]1CN(C)CC1CCCCC1` the Potency was “inactive”.

In the case of `CC(=O)c1ccc(N2CCN(C(=S)NCc3ccco3)CC2)cc1`, the Potency is reported as “inactive”.

For `COc1ccccc1CCNC(=O)C(=O)NCC1OCCN1S(=O)(=O)c1ccc(OC)c(OC)c1` (stereo not drawn), the Potency was “inactive”.

With `CC(C)(C)OC(=O)C[C@@H]1C/C=C\C[C@@H](CC(=O)N(CCO)Cc2ccccc2)C(=O)N[C@H](Cc2c[nH]c3ccccc23)COC1=O` the Potency was “inactive”.

With `Cn1c(=O)n(CC(=O)O)c(=O)c2c1nc1n2CCCN1CCc1ccccc1` the Potency was “inactive”.

For `CC(C)NCC1CCc2cc(CO)c([N+](=O)[O-])cc2N1` (stereo not drawn), the Potency was “inactive”.

With `CCOC(=O)C1CCN(S(=O)(=O)c2c[nH]c(=O)[nH]c2=O)CC1` the Potency was “inactive”.

With `CC1CCCN(S(=O)(=O)c2cccc([N+](=O)[O-])c2)C1` (stereo not drawn) the Potency was “inactive”.

With `CCCCCN(C(=O)CCC(=O)OCCOc1cccc(Cl)c1)c1c(N)n(CCCC)c(=O)[nH]c1=O` the Potency was “inactive”.

With `O=C(CN(c1ccccc1F)S(=O)(=O)c1ccccc1)Nc1ccc2c(c1)OCCO2` the Potency was “inactive”.

For `CCC(NC(=S)NCc1ccc(F)cc1)c1ccccc1` (stereo not drawn), the Potency was “inactive”.

With `COc1ccc(C2C(C(=O)c3ccc(C)o3)=C(O)C(=O)N2CC2CCCO2)cc1OC` (stereo not drawn) the Potency was “inactive”.

In the case of `COc1cccc(NC(=S)NCc2ccc3c(c2)cc(C)n3C)c1`, the Potency is reported as “inactive”.

For `Cc1cc(-c2ccccc2)nc(N/N=C/c2ccc(N(C)C)cc2)n1`, the Potency was “inactive”.

With `Cc1ccsc1/C=C(\C#N)C(=O)NC1CCS(=O)(=O)C1` (stereo not drawn) the Potency was “inactive”.

With `O=C(O)CSc1nnc(COc2ccccc2)n1-c1ccccc1` the Potency was “inactive”.

With `CCOC(=O)CN1C(=O)N[C@@H](c2ccccc2)C(C(C)=O)=C1C` the Potency was “inactive”.

In the case of `CS(=O)(=O)N1CCC(C(=O)Nc2ccccc2)CC1`, the Potency is reported as “inactive”.

With `COc1cc(NC(=O)COC(=O)c2cc(S(=O)(=O)N3CCCCC3)ccc2Cl)c(C)cc1[N+](=O)[O-]` the Potency was “inactive”.

For `COc1ccccc1C(=O)NCc1ccccc1`, the Potency was “inactive”.

For `COc1cccc(NC(=O)N2C3CCCC2CC(NC(C)=O)C3)c1` (stereo not drawn), the Potency was “inactive”.

For `CC(C)CCN1C(=O)c2ccc(-c3nc4ccccc4c(=O)o3)cc2C1=O`, the Potency was “inactive”.

In the case of `CC1CCCN(C(=O)c2ccc(-c3ccccc3Cl)o2)C1` (stereo not drawn), the Potency is reported as “inactive”.

For `Cc1ccc(S(=O)(=O)N2CCOCC2)cc1NC(=O)CSc1nc(N)cc(N)n1`, the Potency was “inactive”.

With `O=C(CNC(=O)N1CC(=O)Nc2ccccc21)Nc1cc(Cl)ccc1Cl` the Potency was “inactive”.

For `CC(C)C[C@H]1CN([C@@H](CC(C)C)CN2CCCC2CN2C(=S)NC[C@@H]2Cc2ccc(O)cc2)C(=S)N1CC1CCCCC1` (stereo partly drawn), the Potency was “inactive”.

With `O=C(c1ccco1)N1CCN(c2ncccn2)CC1` the Potency was “inactive”.

For `Cc1ccc(S(=O)(=O)NC(=O)Nc2nccs2)cc1`, the Potency was “inactive”.

With `Cc1cc(C)n(C(=O)c2cccc([N+](=O)[O-])c2)n1` the Potency was “inactive”.

With `COC(=O)CSc1nc(N2CCOCC2)c2c(c1C#N)CCCC2` the Potency was “inactive”.

With `O=C(c1ccccn1)C1CCCN(Cc2cn[nH]c2-c2cc3ccccc3o2)C1` (stereo not drawn) the Potency was “inactive”.

In the case of `COc1ccc(C(=O)NCCCN2CCOCC2)cc1`, the Potency is reported as “inactive”.

For `CCN(CC)CC(=O)Nc1sc2c(c1C(=O)c1ccccc1OC)CCC2`, the Potency was 10.4 µM (active).

In the case of `CN(C)c1cccc(C(=O)N(C)C2CCCN(Cc3ccccc3F)C2)c1` (stereo not drawn), the Potency is reported as 20.7 µM (active).

With `Cc1ccc(S(=O)(=O)N2CCN(C(=O)c3n[nH]c(=O)c4ccccc34)CC2)cc1` the Potency was “inactive”.

With `COc1cc(SC)ccc1C(=O)OCc1nc2ccsc2c(=O)[nH]1` the Potency was “inactive”.

For `COc1ccc(NC(=O)/C(N=Nc2cc(S(=O)(=O)Nc3ccc(OC)cc3)ccc2OC)=C(\C)O)cc1`, the Potency was “inactive”.

In the case of `CN1CCN(C2=Nc3ccccc3Oc3ccc(Cl)cc32)CC1`, the Potency is reported as “inactive”.

With `CC1Cc2nc(SCC(=O)Nc3ccc4c(c3)OCO4)n(-c3ccc(F)cc3)c(=O)c2S1` (stereo not drawn) the Potency was “inactive”.

For `Cc1ccc(-c2nc(CS(=O)(=O)CC(=O)NCc3cccc(F)c3)c(C)o2)cc1`, the Potency was “inactive”.

For `CCOc1ncccc1C(=O)NCc1ccccc1Cl`, the Potency was “inactive”.

For `Cc1ccc(NC(=O)CS(=O)Cc2nc(-c3ccc(C)cc3)oc2C)cc1` (stereo not drawn), the Potency was “inactive”.

For `CC(C)(C)n1ncc2c(=O)n(Cc3ccc(Cl)cc3)cnc21`, the Potency was “inactive”.

For `COc1ccc(NC(=O)CC(C)CC(=O)NCc2ccccc2)c(OC)c1` (stereo not drawn), the Potency was “inactive”.

With `Cc1ccc(CC2CC(=O)N(c3cc(C)ccc3C)C2=O)cc1` (stereo not drawn) the Potency was “inactive”.

With `COc1ccc(NC(=O)CN2C(=O)CSc3ncccc32)cc1` the Potency was “inactive”.

In the case of `CC1(C)S[C@@H]2[C@H](NC(=O)C(C(=O)O)c3ccccc3)C(=O)N2[C@H]1C(=O)O` (stereo partly drawn), the Potency is reported as “inactive”.

In the case of `CCOc1ccccc1CN1CCCC(CNS(=O)(=O)c2ccc(OC)cc2)C1` (stereo not drawn), the Potency is reported as “inactive”.

In the case of `COCCCN1CC23C=CC(O2)C(C(=O)O)C3C1=O` (stereo not drawn), the Potency is reported as “inactive”.

With `Cc1ccccc1-c1nnc(SCC(=O)NCC2CCCO2)o1` (stereo not drawn) the Potency was “inactive”.

In the case of `COc1ccc(CCNC(=O)CSc2nc(N)c3c(C)c(C)oc3n2)cc1OC`, the Potency is reported as “inactive”.

For `Cc1ccc(C)c(N2N=C(C(=O)N(CC(C)C)c3c(N)n(Cc4ccccc4)c(=O)[nH]c3=O)CCC2=O)c1`, the Potency was “inactive”.

With `O=C(NCCS(=O)(=O)N1CCC2(CC1)OCCO2)c1ccc(F)cc1` the Potency was “inactive”.

With `Cc1ccnc(N2CCN(C(=O)CSc3nc4ccccc4nc3N3CCC(C)CC3)CC2)c1` the Potency was “inactive”.

For `CCCOc1ccc(S(=O)(=O)NNC(=O)c2cc3ccccc3o2)cc1`, the Potency was “inactive”.

For `CC(NC(=O)C1CCC(C(=O)NC(C)c2ccccc2)CC1)c1ccccc1` (stereo not drawn), the Potency was “inactive”.

In the case of `O=C(O)CCc1nn2c3ccccc3n(CC(=O)O)c2nc1=O`, the Potency is reported as “inactive”.

In the case of `O=C(CCN1CCN(c2ccccc2F)CC1)Nc1ccc(F)cc1`, the Potency is reported as “inactive”.

With `Cc1ccc2oc(C(=O)N(Cc3ccc(N(C)C)cc3)C3CCS(=O)(=O)C3)c(C)c2c1` (stereo not drawn) the Potency was “inactive”.

For `COc1ccc(C(CNC(=O)C(C)Oc2ccc(Br)cc2)N2CCCC2)cc1` (stereo not drawn), the Potency was “inactive”.

For `CCn1nc(C)c(CNC(=O)C2CCC(=O)N(CCc3ccc(OC)cc3)C2)c1C` (stereo not drawn), the Potency was “inactive”.

For `CN1CC[C@]23c4ccccc4N[C@H]1[C@]21CCN(C)[C@H]3Nc2ccccc21`, the Potency was “inactive”.

With `COc1ccccc1N1CCN(C(=O)CCC(=O)N2CCN(c3ccc(F)cc3)CC2)CC1` the Potency was “inactive”.

With `CCN(CC)c1c([N+](=O)[O-])c(=O)sc2ccccc12` the Potency was “inactive”.

With `CC(C)CN(C(=O)CN1CCC(C)CC1)c1c(N)n(CC(C)C)c(=O)[nH]c1=O` the Potency was “inactive”.

For `NC(=O)CC(NC(=O)Cc1cccc2ccccc12)c1ccc(N2CCN(c3ccccc3)CC2)c([N+](=O)[O-])c1` (stereo not drawn), the Potency was “inactive”.

With `CC(C)c1ccc(SCc2noc(C(=O)NCC3CCCO3)c2C(=O)O)cc1` (stereo not drawn) the Potency was “inactive”.

With `Cc1nc2ncccn2c1-c1csc(Nc2ccc(S(N)(=O)=O)cc2)n1` the Potency was “inactive”.

With `CN(C)C(=O)NC(NC(=S)Nc1ccccc1)C(Cl)(Cl)Cl` (stereo not drawn) the Potency was “inactive”.

For `C=C(C)C(=O)O[C@H]1C/C(C)=C\C(=O)/C=C(\C)[C@H](O)[C@@H]2OC(=O)C(=C)[C@@H]21`, the Potency was “inactive”.

In the case of `COc1ccc(C(=O)NNC(=O)Cc2ccc(Cl)cc2)cc1`, the Potency is reported as “inactive”.

With `CCOc1ccc(NC(=S)N2CCC(c3ccc(C)cc3)C2)cc1` (stereo not drawn) the Potency was “inactive”.

In the case of `O=[N+]([O-])c1ccc(SCc2ccncc2)nc1`, the Potency is reported as “inactive”.

In the case of `CCOc1cc(C(=O)OCC(=O)c2cc(C)n(CC3CCCO3)c2C)ccc1OCC(=O)N1CCOCC1` (stereo not drawn), the Potency is reported as “inactive”.

With `N#Cc1ccccc1Sc1ccccc1C(=O)Nc1ccc(Br)cc1` the Potency was “inactive”.

In the case of `O=C(NC(=O)c1ccccc1)Nc1cccc(S(=O)(=O)N2CCCCC2)c1`, the Potency is reported as “inactive”.

In the case of `COc1ccc(-c2cc3nc(C)cc(-c4ccc(OC)cc4)n3n2)cc1`, the Potency is reported as “inactive”.
